Hit rate of the full screen: of about 69,000 compounds, about 8,600 (12%) showed an effect of 50% or more. The sample holds strong results, similar compounds and a random draw of the others, so the mix is not that of the screen.

This test relates to Plasmodium berghei. The experiment in a line: Screen against P. berghei liver stage (PbLuc), transformed with Luciferase, at 10uM. Format: functional, HepG2. As to conditions: tested at 10 uM.
Turning to `Cc1cc(C)n(CC2CCCN2C(=O)c2ccc3nncn3c2)n1` (stereo unspecified), the INHIBITION was found to be -54.6%.
For `CC(=O)N1CCC(c2ccnc(Nc3cnccn3)n2)C1` (stereo unspecified), the INHIBITION was 50.6%.
For `CNC(=O)[C@@H]1C[C@H]2CN(Cc3csc(C)n3)C[C@H]2N1C(C)C`, the INHIBITION is reported as 42.4%.
Take `Cc1cccc(N2CCN(C(=O)NC(C)c3nncn3C)CC2)c1` (stereo unspecified): the INHIBITION was determined as -38.2%.
For `CN(C)c1nc2c(c(N(C)Cc3n[nH]c4c3CCCCC4)n1)CCNC2`, the INHIBITION is listed as 26.8%.
Take `Cc1cc(C)n(CC(=O)N2CCC(Nc3cccnn3)CC2)n1`: the INHIBITION is -7.95%.
With `COCCCN1CC2(CCCCN2C(=O)c2ccsc2)CC1=O` (stereo unspecified), the INHIBITION is given as 20.7%.
For `CCOc1ccc(C(=O)CCC(=O)NCCc2nncn2CC)cc1C`, the INHIBITION is 15%.
As for `O=C(NCc1ccco1)c1cc[n+]([O-])cc1`, the figure is -10.0965%; as for `O=C(c1ccc[nH]1)N1CCN(Cc2ccncc2)c2ncccc2C1`, 23.3%; as for `Cc1nc(C2CCCN2C(=O)Cc2ccc(F)cc2)ncc1C(N)=O` (stereo unspecified), 19.6%.
As for `Cn1cc(-c2nc(CN3CCN(CCO)CC3)cs2)cn1`, the INHIBITION was -0.847%.
For the compound `Cc1ccc(CNC(=O)CN2CCCCC2Cn2cncn2)s1` (stereo unspecified), the INHIBITION came out at -1.14%.
In the case of `N#Cc1cccnc1N1CCCC(CO)(Cc2cccc(Cl)c2)C1` (stereo unspecified), the INHIBITION was determined as -84%.
For `COCCN1C[C@@H]2CN(c3ncc(F)cn3)C[C@@H]2C1=O`, the INHIBITION came to 53.4%.
In the case of `Cc1ccc(N2CCN(C(=O)[C@@H]3CCC(=O)N3)CC2=O)cc1`, the INHIBITION was 4.95%.
In the case of `CCc1ccc(NC(=O)N2C[C@@H]3C[C@H](C(=O)NC(C)C)[C@H](C2)O3)cc1`, the INHIBITION was -31.1%.
With `COCCN1CCC12CCN(C(=O)c1ccc(C)nc1)C2` (stereo unspecified), the INHIBITION came out at 54.8%.
As to `Cn1cc(CN2CCCC23CCN(C(=O)c2ccsc2)CC3)cn1`, the INHIBITION is -16.1%.
On to `COc1ccc2c(c1)OCC(CNC(=O)NC(C)(C)C)C2` (stereo unspecified), for which the INHIBITION is 31%.
Turning to `Fc1cccc(O[C@@H]2C[C@H]3CN(Cc4ccncc4)CCN3C2)c1`, the INHIBITION is given as 90.7%.
Turning to `CN(Cc1n[nH]c2c1CCCC2)c1nc(C2CC2)nc2c1CCNCC2`, the INHIBITION was 62.8%.
Regarding `O=S(=O)(NCc1cccnc1OC1CCCC1)N1CCOCC1`, the INHIBITION is on record as 16.3%.
As for `CCn1cc(-c2cc(-c3ccn(C)c3)nc(N)c2C#N)cc1C#N`, the figure is 81.1%; as for `Cc1cc(NC(=O)CN2CCn3c(nnc3C(C)C)C2)no1`, 63.9%.
`O=C(c1ccnnc1)N1CCN2C[C@H](OCc3cccnc3)C[C@H]2C1`: the INHIBITION is reported as 26.4%.
As to `CN(Cc1ccccn1)C1COC2(CCN(Cc3cccnc3)CC2)C1` (stereo unspecified), the INHIBITION was 38.1%.
As to `CC(C)=CCN1C[C@@H]2CC[C@H]1CN(Cc1coc(C)n1)C2`, the INHIBITION is listed as 55%.
With `Cc1c[nH]c(C2CN(Cc3ccccc3C(=O)O)CCO2)n1` (stereo unspecified), the INHIBITION came out at 26.7%.
With `CC(C)n1[nH]c(=O)c2c1NC(=O)CC2c1cccc(Br)c1` (stereo unspecified), the INHIBITION turned out to be -6.61%.
As for `CC(C)n1cnc2c1C(C(=O)NCCC#N)N(Cc1ccccc1)CC2` (stereo unspecified), the figure is 15.1%; as for `CCc1nc(CCNc2ccc(S(N)(=O)=O)cc2C#N)cs1`, 42.4%.
As for `CC(C)N(C(=O)Cn1c(-c2ccco2)cc2cccnc21)C(C)C`, the figure is 39.3%; as for `Cc1nc(CCNC(=O)Nc2cc(C(F)(F)F)c[nH]c2=O)cs1`, 19.7%; as for `Cc1csc(CNC(=O)NC(C)c2ccc3c(c2)OCCO3)n1` (stereo unspecified), 44.9%.
For the compound `CC(c1ccncc1)N(C)C(=O)NCCOc1ccc(C#N)cc1` (stereo unspecified), the INHIBITION came to 34.7%.
Take `COc1cccc(OCC(=O)N(C)c2cccnc2)c1`: the INHIBITION is given as 53.7%.
As for `O=c1oc(-c2ccc(F)cc2)nn1CN1CCCCC1`, the figure is 23.7%.
As for `COCC(=O)N1CCC2(CC1)CC(N1CCN(C)CC1)CO2` (stereo unspecified), the figure is 39.3%; as for `CN(C)c1nc(N2CCCC2)nc2c1CCN(Cc1nccn1C)CC2`, 50.3%; as for `CCOC(=O)Cn1nnnc1-c1ccccc1`, 64%.
Consider `Cc1cccc2nc(CSCC(=O)Nc3nnc(C(C)C)s3)cc(=O)n12`, for which the INHIBITION is given as 24.5%.
Regarding `CN1CCC(CCNC(=O)N2CCN(Cc3ccon3)CC2)CC1`, the INHIBITION came to 23.5%.
Consider `CCS(=O)(=O)N1CCN(C(C)c2ncc(-c3ccccc3)o2)CC1` (stereo unspecified), for which the INHIBITION is 12.9%.
Turning to `COc1ccc(S(=O)(=O)NCC(O)c2sccc2C)cc1C` (stereo unspecified), the INHIBITION is recorded as 6.34%.
For `Cn1c(C(=O)Nc2nc[nH]n2)cc2ccccc21`, the INHIBITION is recorded as 41.9%.
`O=C1CC2(CCCCN2C(=O)c2ccoc2)CN1Cc1ccccc1` (stereo unspecified): the INHIBITION is on record as 24.8%.
Consider `COc1cccc(N2C(=O)CC3(CCNCC3)C2=O)c1`, for which the INHIBITION is 22.3%.
With `Cc1nc(C(C)C)sc1C(=O)NCCNc1ncccc1C#N`, the INHIBITION worked out at -29.1%.
`CN1CC(=O)N(c2ccccc2)CC12CCN(C(=O)c1ccnnc1)C2` (stereo unspecified): the INHIBITION is recorded as -7.29%.
As for `O=C(c1ccncc1)N1Cc2ccccc2OC2(CCOCC2)C1`, the figure is 20.5%.
As for `O=C(Cn1c(=O)n(Cc2ccco2)c2ncccc21)Nc1ccccn1`, the figure is 45.5%.
As to `CS(=O)(=O)CCCSCc1ccc(Br)c(F)c1`, the INHIBITION is listed as -59.7%.
Consider `CCNC(=O)C1(Cc2cc(-c3ccc(C)cc3)no2)CCCN(C)C1` (stereo unspecified), for which the INHIBITION is 23%.
Consider `CN(C)C(CNC(=O)c1ccnc(-n2cncn2)c1)c1ccccc1` (stereo unspecified), for which the INHIBITION was 9.34%.
`CN(Cc1n[nH]c2c1CCCC2)C(=O)c1cccc(CCC(C)(C)O)c1`: the INHIBITION is 48.5%.
In the case of `CN(Cc1ccsc1)C(=O)c1cc2c([nH]c1=O)CCC2`, the INHIBITION turned out to be -9.6%.
For `O=C(CC1CC1)NCc1cn2c(n1)CN(Cc1cccnc1)CC2`, the INHIBITION amounted to 33.4%.
As to `CN(C)C[C@H]1OC[C@@H]2CCN(S(=O)(=O)c3cccs3)C[C@@H]21`, the INHIBITION was determined as 38.7%.
As for `CCC(CC)n1nc(C)cc1NC(=O)C1CCCO1` (stereo unspecified), the INHIBITION is -56.4%.
Consider `O=C(CCc1ccsc1)NCC1CCN(Cc2cccs2)CC1`, for which the INHIBITION is recorded as 14.6%.
As for `COCCN1CCC2(CC1)CC(CC(N)=O)c1ccc(F)cc12` (stereo unspecified), the figure is -8.85%; as for `O=C(C1CCCO1)N1CCc2ncnc(NC3CCC3)c2CC1` (stereo unspecified), -29.5%.
As for `c1nc(CCNc2nc(C3CC3)nc3c2CCNCC3)c[nH]1`, the figure is -3.77%; as for `CC(=O)N1CCC(c2nc3ccc(-c4cccc(F)c4)cn3n2)CC1`, 79.2%; as for `c1csc(CN2Cc3[nH]nc(COCC4CC4)c3C2)c1`, 46.7%.
As for `CC1CCCCN1CCNC(=O)NCc1ccc(C#N)cc1F` (stereo unspecified), the INHIBITION is reported as 50.7%.
Regarding `Cc1nccc(C(=O)N2CCCN(Cc3nccn3C(C)C)CC2)n1`, the INHIBITION came to 29.3%.
Turning to `CN(Cc1cncnc1)Cc1cn2c(n1)CN(C1CCOC1)CC2` (stereo unspecified), the INHIBITION was 1.28%.
With `Cc1n[nH]c(C)c1C1CCCN1C(=O)Cc1cccc(F)c1` (stereo unspecified), the INHIBITION is on record as 40.2%.
With `NC(=O)CN1CCC(C(=O)NCCn2cc(Cl)cn2)CC1`, the INHIBITION was 61%.

The record behind these values is ChEMBL document CHEMBL4513216, “Probing the Open Global Health Chemical Diversity Library for Multistage-Active Starting Points for Next-Generation Antimalarials” (ACS Infect Dis, 2020).
